{"source": "PubChem BioAssay AID1851", "about": "(National Center for Advancing Translational Sciences (NCATS), 2009)", "note": "The campaign covered roughly 16,000 compounds. About 5,800 (36%) were called active. Not shown: some 23% with an inconclusive outcome. Some of the results follow. Unmarked numbers belong to inactive results. Calls come from the whole dose curve; as a rule, active = well fitted curve in the direction sought with a large enough effect; inconclusive = small, poorly fitted or top-dose-only effect, or effect the other way; inactive = no such curve, though single readings can be large or run the other way. % is set by controls: 0 for no effect and ±100 for the full control effect.", "data": [{"molecular_target": "Cytochrome P450 2C19 (Homo sapiens) (UniProt P33261)", "sequence (P33261 whole entry, looked up)": "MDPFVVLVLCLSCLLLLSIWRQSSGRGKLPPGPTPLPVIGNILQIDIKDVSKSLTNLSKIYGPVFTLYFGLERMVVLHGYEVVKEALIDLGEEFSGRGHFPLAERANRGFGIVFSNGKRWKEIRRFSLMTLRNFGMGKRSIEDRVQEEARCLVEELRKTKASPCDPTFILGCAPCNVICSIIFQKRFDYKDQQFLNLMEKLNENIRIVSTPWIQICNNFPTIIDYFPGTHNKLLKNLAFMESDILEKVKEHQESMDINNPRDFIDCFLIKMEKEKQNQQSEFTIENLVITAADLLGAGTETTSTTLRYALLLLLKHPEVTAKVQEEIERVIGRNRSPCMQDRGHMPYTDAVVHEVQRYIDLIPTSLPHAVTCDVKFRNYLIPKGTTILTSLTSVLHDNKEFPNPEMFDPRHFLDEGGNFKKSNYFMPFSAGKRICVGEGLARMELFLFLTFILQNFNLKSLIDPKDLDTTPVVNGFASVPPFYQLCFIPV", "assay": "Cytochrome panel assay with activity outcomes", "details": "recombinant CYP, pro-luciferin dealkylation, luminescence, p450-cyp2c19; series mostly up to 57.1 µM; activity, negative = inhibition: at the top concentration", "values": [{"smiles": "Cc1cc(CNC(=O)[C@H]2C[C@@H]2[C@H](NP(=O)(c2ccccc2)c2ccccc2)c2ccccc2)nn1C", "activity, negative = inhibition": "-41.1%"}, {"smiles": "Cc1cccc(NC(=O)CSc2nc(-c3ccccc3)c(C#N)c(=O)[nH]2)c1C", "AC50": "14.1 µM (active)"}, {"smiles": "COc1ccc(CNC(=O)C2CSC(=O)C2)cc1", "note": "(centres undefined)", "activity, negative = inhibition": "-5.06%"}, {"smiles": "N#CC(c1ccc(Cl)cc1)c1nc2ccccc2nc1C(F)(F)F", "note": "(centres undefined)", "AC50": "0.562 µM (active)"}, {"smiles": "Cn1c(SCC(=O)Nc2ccccc2)nc(O)cc1=O", "AC50": "22.4 µM (active)"}, {"smiles": "COc1cc(CNCc2cccs2)cc(Br)c1OC", "AC50": "2.51 µM (active)"}, {"smiles": "CCCC[C@@H]1C[C@H]1C(NC(=O)c1ccccc1)c1ccc(Cl)cc1", "note": "(some centres undefined)", "AC50": "0.631 µM (active)"}, {"smiles": "Cc1cnc(CNc2ccnc(-c3cccc(NS(C)(=O)=O)c3)n2)cn1", "activity, negative = inhibition": "-3.15%"}, {"smiles": "Cc1onc(-c2c(Cl)cccc2Cl)c1C(=O)Nc1ccc2c(c1)OCO2", "AC50": "1.12 µM (active)"}, {"smiles": "Cc1nc(Cl)c(C#N)cc1-c1ccccc1", "AC50": "5.62 µM (active)"}, {"smiles": "O=C(c1ccncc1)N1CCC2(CC1)CN(c1ncccn1)C2", "activity, negative = inhibition": "-28.5%"}, {"smiles": "CN(C)S(=O)(=O)Oc1cccc(C(=O)Nc2ccc(Cl)c(Cl)c2)c1", "AC50": "3.98 µM (active)"}, {"smiles": "COc1ccc(CC(=O)NC(=S)Nc2ccc(S(=O)(=O)NC(C)(C)C)cc2)cc1", "AC50": "25.1 µM (active)"}, {"smiles": "CCCCN1C(=O)CC(Sc2ccccc2C(=O)O)C1=O", "note": "(centres undefined)", "activity, negative = inhibition": "-28.3%"}, {"smiles": "COc1cccc(-c2ccc3ncnc(Nc4ccccc4)c3c2)c1", "AC50": "0.501 µM (active)"}, {"smiles": "COc1ccc(Oc2ncc3nc(-c4cc(F)cc(F)c4)c(=O)n(C)c3n2)cc1", "activity, negative = inhibition": "0.472%"}, {"smiles": "Clc1ccccc1CNCC1CCC(CNCc2ccccc2Cl)CC1", "note": "(centres undefined)", "AC50": "0.794 µM (active)"}, {"smiles": "Cn1ncc([N+](=O)[O-])c1C(=O)N1CCOCC1", "activity, negative = inhibition": "-1.66%"}, {"smiles": "Cc1cc(C)cc(NC(=O)CCc2nc3ccccc3[nH]2)c1", "AC50": "1.58 µM (active)"}, {"smiles": "CO[C@H]1[C@H](O[C@H]2O[C@@H](C)[C@@H](O[C@@H]3C[C@](C)(O)[C@H](OC(=O)CC(C)C)[C@H](C)O3)[C@@H](N(C)C)[C@@H]2O)[C@@H](CC=O)C[C@@H](C)[C@@H](O)/C=C\\C=C/C[C@@H](C)OC(=O)C[C@H]1OC(C)=O", "activity, negative = inhibition": "25.9% [at 25.6 µM]"}, {"smiles": "Cc1cnc(CNc2ccnc(-c3ccc(N(C)C)cc3)n2)cn1", "AC50": "inactive"}, {"smiles": "CCCS(=O)(=O)N1CCCC(C(=O)N2CCOCC2)C1", "note": "(centres undefined)", "activity, negative = inhibition": "10.9%"}, {"smiles": "CO[C@@H]1COC(=O)C/C=C\\[C@H](C)[C@H](OC)COC(=O)[C@H]2CCCN2C(=O)C/C=C\\[C@H]1C", "activity, negative = inhibition": "3.47% [at 11.4 µM]"}, {"smiles": "NC(=O)C1=CN([C@@H]2O[C@@H](COP(=O)(O)OP(=O)(O)OC[C@@H]3O[C@H](n4cnc5c(N)ncnc54)[C@@H](OP(=O)(O)O)[C@@H]3O)[C@H](O)[C@@H]2O)C=CC1", "activity, negative = inhibition": "3.48%"}, {"smiles": "O=C(O)c1cscc1Cc1cccs1", "activity, negative = inhibition": "-1.48% [at 11.4 µM]"}, {"smiles": "CCCNC1CCS(=O)(=O)C1", "note": "(centres undefined)", "activity, negative = inhibition": "3.5%"}, {"smiles": "O=C(/C=C/c1ccc2ccccc2c1)c1ccoc1", "AC50": "2 µM (active)"}, {"smiles": "COC(=O)C/C=C\\[C@@H](C)[C@@H](/C=N\\O[C@@H](C)CN1CCCc2nc(C)c(C)cc21)NS(=O)(=O)c1ccc(C)cc1", "activity, negative = inhibition": "-27.4% [at 11.4 µM]"}, {"smiles": "COc1ccc(NC(C)=O)cc1NC(=O)CN1CCN(CC(=O)Nc2ccccc2Cl)CC1", "AC50": "7.94 µM (active)"}, {"smiles": "Cc1ccccc1-c1nc(-c2ccc(NC(=O)c3cccs3)cc2)no1", "AC50": "2.82 µM (active)"}, {"smiles": "CC(NC(=O)CCSc1nc(-c2ccco2)cc(C(F)(F)F)n1)c1ccccc1", "note": "(centres undefined)", "AC50": "1.41 µM (active)"}, {"smiles": "O=C(c1c(O)c2ccc(Cl)cc2[nH]c1=O)C1CC1", "activity, negative = inhibition": "9.43%"}, {"smiles": "Cn1nc(C(F)(F)F)c(/C=N/OCc2c(Cl)cccc2Cl)c1Cl", "AC50": "0.282 µM (active)"}, {"smiles": "CCN1C(=O)/C(=C/C=C2/SCCN2C)SC1=S", "AC50": "14.1 µM (active)"}, {"smiles": "Cc1cccc(NC(=S)N(CCc2nc3cc(C)c(C)cc3[nH]2)Cc2cccnc2)c1", "AC50": "3.16 µM (active)"}, {"smiles": "CN(C)CCCNc1c(C(=O)O)cnc2c1cnn2C", "activity, negative = inhibition": "12.7%"}, {"smiles": "CC(C)C(=O)NCCc1nc2ccccc2n1CCCOc1ccc(Cl)cc1", "AC50": "2 µM (active)"}, {"smiles": "CC(C)(C)N(NC(=O)Nc1ccc(Cl)c(Cl)c1)C(=O)c1ccccc1", "AC50": "1.26 µM (active)"}, {"smiles": "O=C(O)C[C@@H]1CCCc2ccccc2[C@H]1O", "activity, negative = inhibition": "3.65%"}, {"smiles": "COc1ccccc1NC(=S)NC(=O)c1ccc(-c2ccc(Cl)cc2)o1", "AC50": "8.91 µM (active)"}, {"smiles": "C[n+]1cc2c3c(ccc2c2ccc4cc5c(cc4c21)OCO5)OCO3", "AC50": "6.31 µM (active)"}, {"smiles": "CCOC(=O)COc1c(C=O)cc(Br)cc1OC", "AC50": "6.31 µM (active)"}, {"smiles": "Cc1c(C=O)c2ccccn2c1C(=O)c1ccncc1", "AC50": "1.78 µM (active)"}, {"smiles": "OCCN(Cc1ccccc1)Cc1cccc(Cl)c1Cl", "AC50": "0.282 µM (active)"}, {"smiles": "CN1CCN(c2ncncc2-c2ccccc2Cl)CC1", "activity, negative = inhibition": "-30.3%"}, {"smiles": "CCCc1c(OCCCOc2ccc(OCC(=O)O)cc2)ccc(CC=O)c1O", "AC50": "inactive"}, {"smiles": "O=C(Cc1ccccc1I)Nc1ccccc1", "AC50": "6.31 µM (active)"}, {"smiles": "O=C(C[C@@H](c1ccccc1)N1CCCCC1)c1ccccc1", "AC50": "2.51 µM (active)"}, {"smiles": "CO[C@H]1C[C@@H]2C[C@H](O)C[C@@H](CC(=O)O[C@@H](/C=C\\CC(C)C)C[C@@H]3CC[C@H](C)[C@@H](C1)O3)O2", "activity, negative = inhibition": "2.79% [at 11.4 µM]"}]}]}
